Molecules are shown by their SMILES.

The target in the test is Ras-related C3 botulinum toxin substrate 1 (Homo sapiens) (UniProt P63000). Put plainly: wildtype Rac1 GTP binding inhibitors, dose response, biochemical, multiplex bead flow cytometry (AID 1340). The note with it: GST-Rac1 beads, Bodipy-FL-GTP binding; at 100 µM (top of the series) unless noted. For orientation: In flow cytometry, cells or beads pass a laser one at a time.
Molecule `COc1cc2[nH]c(=S)nc(NCc3cccs3)c2cc1OC` returned a GTP binding signal, raw median fluorescence (lower = inhibition) (MCF (arbitrary fluorescence units)) of 161.

Molecule `Cc1nnc(N2CCOCC2)c2nn(-c3ccccc3)c(C)c12` displayed a GTP binding signal, raw median fluorescence (lower = inhibition) (MCF (arbitrary fluorescence units)) of 198. Take `Cc1ccc(C(=O)c2ccccc2C(=O)O)cc1`: the GTP binding signal, raw median fluorescence (lower = inhibition) (MCF (arbitrary fluorescence units)) is 38.5. `COc1ccc(S(=O)(=O)N2CCCCC2)cc1NC(=O)c1ccc([N+](=O)[O-])o1` yielded a GTP binding signal, raw median fluorescence (lower = inhibition) (MCF (arbitrary fluorescence units)) of 172. With `CCOc1ccc2c(c1)c(N=NC(=N)N)c(O)n2C`, the GTP binding signal, raw median fluorescence (lower = inhibition) (MCF (arbitrary fluorescence units)) amounted to 165. To `O=C(OC(C(=O)NCc1cccs1)c1ccccn1)c1cccs1` (centres undefined) belongs 175; to `CCN(CC)c1ccc(/C=C(/C#N)c2nc3ccc(C)cc3[nH]2)c(OC(C)C)c1`, 264. Molecule `O=C(Nc1nccs1)c1ccc(-c2cccc([N+](=O)[O-])c2)o1` gave a GTP binding signal, raw median fluorescence (lower = inhibition) (MCF (arbitrary fluorescence units)) of 181. In the case of `COc1ccc(-c2cc(C(F)(F)F)c3c(n2)sc2c(O)cc(=O)[nH]c23)c(OC)c1`, the GTP binding signal, raw median fluorescence (lower = inhibition) (MCF (arbitrary fluorescence units)) came to 162. As to `COc1cc(N2CCCC2)c(OC)cc1/C=c1/sc2nc3ccccc3n2c1=O`, the GTP binding signal, raw median fluorescence (lower = inhibition) (MCF (arbitrary fluorescence units)) worked out at 195. Then `COC(=O)c1ccccc1NC(=O)CSCC(=O)Nc1ccccc1OC`, with 230; and `O=C(O)c1cc([N+](=O)[O-])ccc1NCc1ccccc1Cl`, with 84.1. Then `Cc1cc(NCc2ccccn2)n2c(nc3ccccc32)c1C#N`, with 192; and `COc1ccc(CC(C)N2CCN(Cc3ccccc3)CC2)c(OC)c1` (centres undefined), with 272. Molecule `O=c1n(Cc2ccc(Cl)cc2)c2sc3c(c2c2ncnn12)CCCC3` registered a GTP binding signal, raw median fluorescence (lower = inhibition) (MCF (arbitrary fluorescence units)) of 146. Consider `NC(=O)c1cc2nc(-c3ccco3)cc(C(F)(F)F)n2n1`, for which the GTP binding signal, raw median fluorescence (lower = inhibition) (MCF (arbitrary fluorescence units)) was determined as 91.8. To `CCN(CC)c1ccc(/C=C/C(=O)c2ccc(Br)cc2)cc1` belongs 0.

In turn, `COc1ccccc1OCCn1cc(C(=O)O)c2c(Cl)cccc21` gave a GTP binding signal, raw median fluorescence (lower = inhibition) (MCF (arbitrary fluorescence units)) of 52. Turning to `O=C(c1cccnc1SCCc1ccccc1)N1CCOCC1`, the GTP binding signal, raw median fluorescence (lower = inhibition) (MCF (arbitrary fluorescence units)) came out at 64.8.

(Values after PubChem BioAssay.)
